# Reference: PubChem BioAssay AID686971 (National Center for Advancing Translational Sciences (NCATS), 2013)
# Hit rate of the full screen: of about 360,000 compounds, about 7,500 (2.1%) were called active. Not shown: some 8% with an inconclusive outcome. The call rests on the fitted dose curve; in most records, active means well fitted cell-killing curve with a large enough effect; inconclusive means small, poorly fitted or top-dose-only effect, or effect the other way, or another doubt; inactive means no such curve, though single readings can be large or run the other way. Shown is part of a subset that was picked to be rich in actives. A call without a number means that no potency is given here.
# Experiment: qHTS for induction of synthetic lethality in tumor cells producing 2HG: qHTS for the HT-1080-IDH1KD cell line
# Conditions: HT-1080 IDH1 knockdown viability, ATP luminescence, 48 h; series mostly up to 46.1 µM
# Summary of the method: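 Using the IDH1-knockdown HT-1080 line run in the same batch and compound series as the NT line, viability after 48 h at 37 °C was determined by CellTiter-Glo luminescence and expressed as % activity.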
# Potency means the concentration at half of the fitted maximal effect.
row,SMILES,Potency
1,O=C(NCc1cccc(C(F)(F)F)c1)c1ccc2sc(COCCO)nc2c1,inactive
2,Cc1ccc(S(=O)(=O)N[C@H]2CCC[C@@H]2O)cc1,inactive
3,CN(C)CCCN(C(=O)c1ccc(S(=O)(=O)N2CCCCCC2)cc1)c1nc2ccc(Br)cc2s1,16.4 µM (active)
4,O=C(Nc1cccc2ccccc12)NC1CC1,inactive
5,CC(C)(C)c1ccc(C(=O)NCC(=O)OCN2C(=O)c3ccccc3C2=O)cc1,inactive
6,Cc1ccc(Cc2c(-c3ccc(Cl)cc3)nc3c4ccccc4ccn23)cc1,inactive
7,C[C@@H]1CN([C@H](C)CO)C(=O)c2cc(Br)cnc2O[C@@H]1CN(C)Cc1cncnc1,inactive
8,COc1ccc(-c2cc(C(=O)N/N=C/c3cccnc3)c3ccccc3n2)c(OC)c1,inactive
9,CCn1cc(CN2CCC(C(=O)Nc3cccc(-c4cccc(Cl)c4)c3)CC2)cn1,18.4 µM (active)
10,O=C(NCCc1ccccc1)C1CCN(S(=O)(=O)c2ccc(Br)s2)CC1,inactive
11,CCOC(=O)c1c(C)[nH]c2c1-c1ccccc1C(=O)C2=O,2.91 µM (active)
12,Cc1ccc2nc(N(CCN(C)C)C(=O)C3=COCCO3)sc2c1,inactive
13,Cc1ccc(-c2nc3ccc(Br)cn3c2Cc2ccccc2C(F)(F)F)cc1,inactive
14,CC1(C(=O)NS(=O)(=O)c2ccccc2)CCN1C(=O)c1ccccc1 (centres undefined),inactive
15,CCc1nnc(NC(=O)c2ccco2)s1,inactive
16,CC(C)NC(=O)C1(C)CCCCCN1C(=O)c1ccc(-c2ccccc2)cc1 (centres undefined),inactive
17,COc1ccc(C(C)(O)c2nc(-c3ccc(C)c(C)c3)cs2)cc1 (centres undefined),inactive
18,COC(=O)COc1cccc2c(=O)n(CC(=O)NCCc3ccc(OC)c(OC)c3)ccc12,inactive
19,COc1cccc(-n2c(SCC(=O)NC3CCCCC3)nc3n[nH]c(C)c3c2=N)c1,18.4 µM (active)
20,O=C(NCc1cccnc1)c1cc(C2CCCN(C(=O)C3CCCCC3)C2)on1 (centres undefined),inactive
21,NC(=O)c1ccccc1N(Cc1ccccc1)S(=O)(=O)c1ccccc1,inactive
22,CCC(c1nc2ccccc2[nH]1)n1c(=O)c(-c2cccs2)nc2ccccc21 (centres undefined),inactive
23,C[C@@H]1CN([C@@H](C)CO)S(=O)(=O)c2ccc(C#Cc3cccc(F)c3)cc2O[C@H]1CN(C)S(=O)(=O)c1cn(C)cn1,inactive
24,CCOc1ccc(NC(=O)c2ccccc2NS(C)(=O)=O)cc1,inactive
25,Nc1nc2ncccn2c1-c1ccccc1,inactive

row,SMILES,Potency
1,CC1(C)CN(Cc2cccnc2)C(=O)[C@H]1CC(=O)Nc1ccc(Br)cc1,inactive
2,CC1(C)Cc2cccc(OCC(=O)NCc3ccccc3)c2O1,inactive
3,CN(C)CCNC(=O)c1cccc(-c2cnc3c(NC=O)cc(-c4cccc(C(F)(F)F)c4)cn23)c1,18.4 µM (active)
4,CC(C)n1cnc2c(Nc3cccc(Cl)c3)nc(N(CCO)CCCO)nc21,14.6 µM (active)
5,Nc1nc2c(ncn2[C@@H]2O[C@H](CNS(=O)(=O)N3CCc4ccccc4C3)[C@@H](O)[C@H]2O)c(=O)[nH]1,inactive
6,O=C1c2ccccc2NC(c2ccc(-c3cccc(Cl)c3)o2)N1O (centres undefined),20 µM (active)
7,CCc1nc2ccc(C(=O)NC3CCN(Cc4ccccc4)CC3)cn2c1N(C)CCN1CCOCC1,inactive
8,O=C1c2cccnc2C(=O)N1Cc1cccs1,inactive
9,CC(=O)Nc1cccc(-c2ccnc3c2CC(C)(C(=O)NCc2ccccc2)O3)c1 (centres undefined),0.651 µM (active)
10,Cc1cccc(C)c1-n1nnnc1C1(C)CCC(=O)N1CCOc1ccccc1 (centres undefined),inactive
11,COc1ccc(C(=O)Nc2ccc(C3(C#N)CCCC3)cc2)cc1OC,inactive
12,O=C(O)C1CCCN1c1nc(Cl)ccc1[N+](=O)[O-] (centres undefined),inactive
13,O=C(NCc1nnnn1-c1ccc(Cl)cc1)c1ccc2c(c1)OCO2,inactive
14,COc1ccc(C(O)c2nc(-c3ccc4c(c3)OCO4)cs2)cc1 (centres undefined),inactive
15,COc1ccc(C(=O)N2CCCCC2c2cc(C(=O)Nc3ccc(F)c(Cl)c3)no2)cc1 (centres undefined),inactive
16,COc1ccc(C(=O)NCC[N+](C)(C)C)cc1,inactive
17,O=C1c2ccccc2C(c2nc3ccccc3[nH]2)N1c1ccccc1 (centres undefined),inactive
18,CCCCCNC(=O)C(c1ccc(OC)cc1)n1c(=O)c(-c2ccccc2)nc2ccccc21 (centres undefined),inactive
19,NNC(=O)c1nnn(-c2nonc2N)c1CN1CCCC1,inactive
20,Cc1cc(C(=O)OCC(=O)NCc2ccco2)c(C)n1-c1ccccc1,3.66 µM (active)
21,CC(C)(C)C1CCC(=O)N2CCC[C@]2(c2ccccc2)C1 (some centres undefined),inactive
22,CCc1cccc(CC)c1N1C(=O)CC(Sc2ccccc2N)C1=O (centres undefined),inactive
23,COc1ccc(/C=C/c2noc(-c3ccccc3OC(C)=O)n2)cc1,inactive
24,Oc1ccccc1N1CCN(C(=S)NCc2ccccc2)CC1,inactive
25,COc1ccc(-c2cc(NC=O)c3ncc(-c4ccccc4)n3c2)cc1OC,16.4 µM (active)

row,SMILES,Potency
1,CCCCN1C[C@H](c2ccc(Br)cc2)[C@@H](CC(=O)Nc2ccc(Br)cc2)C1=O,inactive
2,CCOC(=O)C1=CCC2C(=O)N(Cc3ccccc3)C(=O)C12 (centres undefined),inactive
3,O=C(NOCc1ccccc1)c1cccc([N+](=O)[O-])c1,inactive
4,O=C1CCC(C(=O)OCC(=O)Nc2ccc(OC(F)F)cc2)=NN1,inactive
5,CN(C)C(=O)COC(=O)c1cccc(S(=O)(=O)N2CC3(C)CC2CC(C)(C)C3)c1 (centres undefined),inactive
6,COc1cc(NC(=O)c2cncc(-c3ccc(C#N)cc3)c2)cc(C(=O)Nc2cccc(C(F)(F)F)c2)c1,inactive
7,Cc1ccc(C(=O)N[C@H](C(=O)N2CCN(c3ncccn3)CC2)C(C)C)cc1,inactive
8,COc1cccc(/C=N/Nc2cc(C)nc(-c3ccccc3O)n2)c1O,6.51 µM (active)
9,COc1ccc(-c2cc(C)nc3nc(N)nn23)cc1,inactive
10,COc1ccc(NC(=O)C(=O)NCC(=O)Nc2cccc(C(F)(F)F)c2)cc1,inactive
11,CCC(CC)C(C(=O)NC1CCCC1)N1CCN(c2cc(C)nc3ccccc23)CC1 (centres undefined),inactive
12,O=C(Cc1c(O)c2ccccc2[nH]c1=O)NCc1ccccc1,inactive
13,O=C(NCCc1ccc(Cl)cc1)c1cccc(N2CCCC2=O)c1,inactive
14,CN1c2ccc(C=O)c3c(C=O)ccc(c23)N(C)C1(C)C,11.6 µM (active)
15,CNc1cncc(-c2ccc(NS(C)(=O)=O)cc2)n1,5.8 µM (active)
16,C/C(=N/NC(=O)CCc1ccccc1)c1ccco1,inactive
17,NCCCCC(C(=O)O)N(C(=O)OCc1ccccc1)C(=O)OCc1ccccc1 (centres undefined),inactive
18,Oc1ccc(-c2nnc(Nc3ccccc3)c3ccccc23)cc1,inactive
19,O=C(NNC(=O)C1CCC1)c1ccccc1,inactive
20,Cc1ccc(C(=O)Nc2c(-c3ccccc3)[nH][nH]c2=O)cc1,inactive
21,OC(c1ccccc1)c1nc(/C=C/c2ccc(C(F)(F)F)cc2)cs1 (centres undefined),inactive
22,CCOC(=O)C1CCCN(C(=O)c2ccc(C)c(F)c2)CC1 (centres undefined),inactive
23,Cc1ccc([C@H]2C[C@H](O)[C@@H](n3cc(COC(=O)c4ccccc4)nn3)CN2C(=O)C2CCCCC2)cc1,inactive
24,O=C1NC[C@H](CCCCN2CCN(CCc3ccccc3)C(=O)C2=O)N(CC2CCCCC2)C1=O,inactive
25,COc1ccc(Nc2cc(=O)oc3ccccc23)cc1,5.8 µM (active)

row,SMILES,Potency
1,CSCCC(C(=O)NC(C)(C)C)n1c(-c2ccccc2)nc2ccccc21 (centres undefined),inactive
2,CC(=O)c1cccc(-c2cnc3c(NC=O)cc(-c4ccc(N5CCN(C)CC5)cc4)cn23)c1,inactive
3,COc1cc(C=O)ccc1Oc1nnnn1-c1ccccc1,inactive
4,Cc1nc(N2CCOCC2)c2c(C)c(C(=O)Nc3ccc(C(F)(F)F)cc3)sc2n1,20.6 µM (active)
5,Cc1cccc(NC(=O)c2nnn(-c3cccc(C(F)(F)F)c3)c2N)c1,inactive
6,COc1ccc(/C=N/Nc2ccccc2C(=O)O)cc1,inactive
7,CCOC(=O)c1cnc(-n2nc(C)cc2C)nc1NNc1cc(C)nc(-c2ccccc2)n1,inactive
8,CC1(C(=O)NCc2ccccc2)CSCC(=O)N1CCCn1ccnc1 (centres undefined),inactive
9,CC(C)(C(=O)N1CCC1(C)C(=O)NS(=O)(=O)c1ccc(Br)cc1)c1ccccc1 (centres undefined),inactive
10,COc1cccc(-c2nnc(NC(=O)c3ccc(S(=O)(=O)N(CC(C)C)CC(C)C)cc3)o2)c1,2.59 µM (active)
11,Cn1c(CNC(=O)c2ccco2)nnc1SCC(=O)N1CCN(c2ccccc2)CC1,inactive
12,COC(=O)C(Cc1c[nH]c2ccccc12)NC(=O)CCNC(=O)c1ccco1 (centres undefined),inactive
13,Cc1ccc(C)c(OCC(=O)NNC(=O)C2CCC2)c1,inactive
14,O=C1[C@@H](c2ccccc2)[C@@H](c2ccccc2)N1c1cccnc1,16.4 µM (active)
15,Nc1ncnc2c1ncn2[C@@H]1O[C@H](C(=O)NS(=O)(=O)c2c(Cl)nc3sccn23)[C@@H](O)[C@H]1O,inactive
16,C/C(=N\NC(=O)c1cc(-c2ccc(O)cc2)nc2ccccc12)c1cccnc1,inactive
17,CCOc1ccc(C(C)C)cc1S(=O)(=O)n1nc(C)cc1C,inactive
18,O=C(Nc1cc(F)ccc1F)c1ccc2c(=O)n3c(nc2c1)CCC3,inactive
19,CC(C)(C)c1cc(C(=O)NN)n(Cc2ccc(Cl)cc2Cl)n1,14.6 µM (active)
20,CC(=N\NC(=O)c1cc(Br)ccc1O)/C(=N/O)C(=O)Nc1ccccc1,16.4 µM (active)
21,CCOC(=O)[C@]12CCCC=C1N(CCC1=CCCCC1)C(=O)[C@H](CC(=O)N1CCN(C(=O)c3ccco3)CC1)C2,inactive
22,CC(C)C1Cc2[nH][nH]c(=O)c2C(c2ccc(Cl)cc2)O1 (centres undefined),inactive
23,COc1ccc(NC(=O)CN(C)C(=O)c2ccc(COc3ccccc3)o2)cc1,inactive
24,Cc1cc(C)n(-c2ccc(C(=O)O)cc2[N+](=O)[O-])n1,inactive
